A selection: hits, their analogues and other compounds. The true share with any hit is near 7.3%.
NPC1 prom act: activators of NPC1 promoter; AID 485313; Huh7 NPC1 promoter luciferase reporter, 24 h; 320,000 compounds, 2.4% hits; Potency, µM (top dose mostly 9.22 µM), for the others: top-dose activation, usual class: activators; further: % of control where 0% means no effect; nearly all actives have a fitted effect of over 60% in size
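Quantitative HTS used a cell-based reporter: Huh7 cells stably bearing the NPC1 promoter upstream of luciferase were treated with compounds for 24 h, and promoter activation was read as luminescence.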
SMN2 splice up: increases expression of the SMN2 splice variant. AID 1458. Potency, µM (series often up to 46.1 µM), inactives show at the highest dose activity change, positive = activation, hits mostly activators. 210,000 compounds, 2.8% hits. HEK293 SMN2-luciferase splicing reporter, luminescence, 30-36 h; further: % of control where 0% means no effect; nearly all actives have a fitted effect of over 55% in size
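qHTS luciferase splicing reporter: luminescence rises when SMN2 exon 7 is included in transfected HEK293 cells. Compound exposure lasted 30-36 h at 37C, with 4.5 mM final sodium butyrate as control, followed by a ONE-Glo read.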
Rab9 prom act: activates the Rab9 promoter; Potency, µM (highest dose often 9.22 µM), for the others: top-dose activation, negative = inhibition, actives largely listed as activators; 320,000 compounds, 2.8% hits; Huh7 Rab9 promoter-luciferase reporter, luminescence, 24 h; AID 485297; further: % of control where 0% means no effect; nearly all actives have a fitted effect of over 60% in size
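Rab9 promoter-driven luciferase in stably transfected Huh7 cells; 1500 cells/well rested 2 h, exposed to compound in DMSO for 24 h at 37 °C, 5% CO2. Luminescence read 10 min after adding luciferase reagent at ambient temperature.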
uPA generation: inhibitors of cell surface uPA generation. cell surface uPA generation assay, qHTS. 330,000 compounds, 0.31% hits. Potency, µM (highest dose often 38.3 µM), for inactives: at the top dose activity change, negative = inhibition, actives largely listed as inhibitors. AID 540303; active means well fitted inhibition curve with a large enough effect; inconclusive means small, poorly fitted or top-dose-only effect; inactive means no such curve, though single readings can be large or run the other way; tested in mouse RAW 264.7 cells; further: on the % scale 0 is the no-effect control and ±100 the full control effect; nearly all actives have a fitted effect of over 55% in size
ELG1 genotoxic: induces genotoxicity in HEK293T cells with luciferase-tagged ELG1. HEK293T ELG1-luciferase reporter, luminescence, 16 h. Potency, µM (series often up to 46 µM), without a hit: at the highest dose activity change, positive = activation, most hits filed as activators. 330,000 compounds, 1.3% hits. AID 504466; further: % of control where 0% means no effect; nearly all actives have a fitted effect of over 60% in size
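Reporter readout depends on ELG1 protein level, which increases with genetic stress. After 16 hr compound exposure at 37 °C, luciferase activity was quantified using ONE-Glo.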
FLuc counter: firefly luciferase modulation, counter-screen for miR-21 project | Potency, µM (titrated, usually from 57.5 µM), for inactives: at the highest dose activity change, negative = inhibition, actives largely listed as inhibitors | P08659 | 360,000 compounds, 6.9% hits | AID 588342 | purified FLuc, Km substrates, luminescence inhibition;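 further: plate controls were vehicle for no effect and reference inhibitor for full effect; nearly all actives have a fitted effect of over 55% in size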
Target sequence (P08659 whole entry, looked up): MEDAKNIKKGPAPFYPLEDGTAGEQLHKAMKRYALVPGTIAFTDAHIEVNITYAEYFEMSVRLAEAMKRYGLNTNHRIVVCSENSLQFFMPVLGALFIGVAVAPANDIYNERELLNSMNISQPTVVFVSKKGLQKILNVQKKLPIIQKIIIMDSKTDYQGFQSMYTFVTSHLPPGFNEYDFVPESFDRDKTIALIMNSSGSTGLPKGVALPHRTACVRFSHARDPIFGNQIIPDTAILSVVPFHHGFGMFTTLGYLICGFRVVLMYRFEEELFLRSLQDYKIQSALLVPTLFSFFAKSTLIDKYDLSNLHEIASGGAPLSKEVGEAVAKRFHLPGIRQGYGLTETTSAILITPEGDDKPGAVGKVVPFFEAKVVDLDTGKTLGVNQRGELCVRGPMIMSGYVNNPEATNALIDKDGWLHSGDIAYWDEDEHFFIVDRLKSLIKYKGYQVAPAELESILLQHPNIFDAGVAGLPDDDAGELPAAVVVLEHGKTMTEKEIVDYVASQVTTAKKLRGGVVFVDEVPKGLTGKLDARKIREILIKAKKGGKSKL
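Biochemical qHTS of compounds, final roughly 60 µM downward over six points, against 10 nM purified firefly luciferase using Km concentrations of substrates (10 uM D-luciferin, 10 uM ATP) in Tris acetate pH 7.5 buffer; luminescence output.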
* = called active by the depositor; [ ] = another dose, or the depositor's remark. Unless noted, the call rests on the fitted dose curve; in most records, active means well fitted curve in the direction sought with a large enough effect; inconclusive means small, poorly fitted or top-dose-only effect, or another doubt; inactive means no such curve, though single readings can be large; an effect the other way counts as inactive or inconclusive. Potency means the concentration at half of the fitted maximal effect.

`O=c1[nH]c(=O)n(CC2CCCO2)c(O)c1/C=C1\C=Nc2ccccc21` (stereo unspecified) gave NPC1 prom act 1%, SMN2 splice up 11%, Rab9 prom act 0%, uPA generation 3%, ELG1 genotoxic 0% and FLuc counter 17µM*.
`O=C1/C(=C/c2ccc(F)cc2)Oc2cc(OC(=O)N3CCOCC3)ccc21` gave NPC1 prom act 27%, Rab9 prom act 22%, uPA generation 1%, ELG1 genotoxic 4% and FLuc counter 5.4µM*.
For Cc1nn(CC(C)C)c(Cl)c1C(=O)NC1CCC(C)CC1 (stereo unspecified) the results were NPC1 prom act 2.2µM*, Rab9 prom act 4µM*, uPA generation 3%, ELG1 genotoxic 9.2µM* and FLuc counter 8.5µM*.
`N[C@@H](Cc1ccccc1)P(=O)(O)O` gave SMN2 splice up -1%[9.22 µM].
Screening O=c1[nH]c(=O)n(-c2ccccc2F)c(O)c1/C=C1\C=Nc2ccccc21 returned NPC1 prom act -1%, Rab9 prom act -9%, uPA generation 13%, ELG1 genotoxic 14% and FLuc counter 17µM*.
`CN(C)C(=O)Oc1ccc2c(c1)O/C(=C\c1ccc(Cl)cc1)C2=O` gave NPC1 prom act inconclusive, Rab9 prom act 4.5µM*, uPA generation -1%, ELG1 genotoxic inconclusive and FLuc counter inconclusive.
For Cc1ccc(NC(=O)OC(C)CNC(=O)Oc2cccc(C)c2)cc1 (stereo unspecified) the results were NPC1 prom act 16%, SMN2 splice up -3%, Rab9 prom act 25%, uPA generation -13%, ELG1 genotoxic -12% and FLuc counter 24µM*.
Screening CN(C)C(=O)Oc1ccc2c(c1)O/C(=C\c1cccc(Cl)c1)C2=O returned NPC1 prom act inconclusive, Rab9 prom act inconclusive, uPA generation 1%, ELG1 genotoxic 13% and FLuc counter 27µM*.
For CN(C)C(=O)Oc1ccc2c(c1)O/C(=C\c1cccc([N+](=O)[O-])c1)C2=O the results were NPC1 prom act 1%, Rab9 prom act -4%, uPA generation 8%, ELG1 genotoxic 1% and FLuc counter 0%.
For CCCCCCOc1ccc(CN2CCN(C)CC2)cc1 the results were NPC1 prom act inconclusive, SMN2 splice up -3%, Rab9 prom act inconclusive, ELG1 genotoxic 5.8µM* and FLuc counter 6.7µM*.
For COc1c(C(C)(C)C)cc([N+](=O)[O-])c(C)c1[N+](=O)[O-] the results were SMN2 splice up -7%.
Screening CN(CC(=O)N1CCc2ccccc21)S(=O)(=O)c1cccs1 returned NPC1 prom act 2.8µM*, SMN2 splice up 11µM*, Rab9 prom act 3.5µM*, uPA generation -6%, ELG1 genotoxic 10µM* and FLuc counter 12µM*.
`O=c1[nH]c(=O)n(Cc2ccccc2)c(O)c1/C=C1\C=Nc2ccccc21` gave NPC1 prom act 2%, SMN2 splice up 12%, Rab9 prom act -1%, uPA generation 4%, ELG1 genotoxic 4% and FLuc counter -7%.
Screening Cc1noc(C(=O)Nc2sc3c(c2C#N)CCC3)c1Cl returned NPC1 prom act 27%, SMN2 splice up -62%, Rab9 prom act 15%, uPA generation -1%, ELG1 genotoxic 2% and FLuc counter 15µM*.
Screening COc1cc2ccccc2c2cc([N+](=O)[O-])oc12 returned SMN2 splice up -78%[9.22 µM].
`N#CSCC(=O)N1c2ccccc2CCc2ccccc21` gave NPC1 prom act -2%, SMN2 splice up -18%, Rab9 prom act -6%, uPA generation -10%, ELG1 genotoxic -6% and FLuc counter -13%.
COc1ccc(/C=C2\Oc3cc(OC(=O)N4CCOCC4)ccc3C2=O)c(OC)c1 was read as NPC1 prom act 3%, Rab9 prom act 1%, uPA generation 5%, ELG1 genotoxic -5% and FLuc counter inconclusive.

Source: PubChem BioAssay
